PubChem BioAssay (NCI)
About 83,000 compounds went through this panel and 20% of them were active in at least one assay; those are over-represented in the sample as a whole.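 Cells were grown in 96-well plates and exposed to the test compound at a single concentration for 48 hours; results are reported as percent growth, with values below 10 considered active.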 A number with no mark means an inactive call. Active and inactive are the calls of the source.

Each compound was assayed on MDA-MB-468 breast (assay: NCI-60 one-dose screen, 48 h (100 = growth as untreated, 0 = no growth, -100 = all killed)). Conditions: 10 µM unless noted.

Question: `COc1ccc(-c2nc(-c3ccccc3)c(-c3ccccc3)[nH]2)cc1OC1CCCC1` was tested. Which growth did it give?
Answer: The growth was 40.4%.

Question: How did the growth turn out when `COc1ccc(-c2cc3c(OC)c(OC)c(OC)cc3oc2=O)cc1` was run?
Answer: Its growth is 23.6%.

Question: For `CC(C)N1CN2C(=S)NC3C2N(C1)C(=S)N3C` (stereo not drawn), which growth is on record?
Answer: The growth was 101%.

Question: For `Cc1ccc(-n2c(-c3ccccc3)c(-c3ccccc3)c3c(SCC(=O)n4[nH]c(N)cc4=O)ncnc32)cc1`, which growth is on record?
Answer: The growth was 91.8%.

Question: How did the growth turn out when `NC(=S)n1c(=O)n(-c2cccc(C(F)(F)F)c2)c(=O)c2cc(-c3ccc(F)cc3F)ccc21` was run?
Answer: The growth was 1.23% (active).

Question: For `C[C@@H](C(=O)NCCCC#Cc1cnc(Nc2ccc(C#N)cc2)nc1NC1CC1)N(C)C(=O)/C=C/CN(C)C`, which growth is on record?
Answer: Its growth is 39.2%.

Question: `Clc1ccc(-c2nc3ccc(/C(=N\N=C\c4ccccc4)c4ccccc4)cc3[nH]2)cc1` was tested. Which growth did it give?
Answer: The growth was 79.1%.

Question: For `COc1ccc(/C(C#N)=C2C=C/C(=N/O)c3ccccc3\2)cc1`, which growth is on record?
Answer: Its growth is 37.1%.

Question: Which growth does the source give for `CC(=O)N/C(=C1/OC(C(O)C(O)C(O)CO)CN1C)[P+](c1ccccc1)(c1ccccc1)c1ccccc1` (stereo not drawn) here?
Answer: The growth was 106%.

Question: For `O=C1[C@H]2Cc3c([nH]c4ccccc34)[C@@H](c3c(Cl)cccc3Cl)N2C(=O)CN1C1CCN(Cc2ccccc2)CC1`, which growth is on record?
Answer: The growth was 97.7%.

Question: Which growth does the source give for `O=C(N/N=C\c1c(O)ccc2ccccc12)C1CC1` here?
Answer: The growth was 11.8%.

Question: With `CCNC(=S)NNC(=O)c1cc2ccc1CCc1ccc(cc1)CC2` as the compound, how does the growth read?
Answer: The growth was 106%.

Question: Which growth does the source give for `O=C1c2cccc3cccc(c23)C(=O)N1N1C(=O)c2cccc3c(N4CCOCC4)ccc(c23)C1=O` here?
Answer: Its growth is 99.9%.

Question: With `Cc1ccc(N2C(=O)CCC2=O)cc1` as the compound, how does the growth read?
Answer: The growth was 103%.

Question: How did the growth turn out when `CN(C)c1ccc(/C=N/N=C(N)N)cc1` was run?
Answer: The growth was 33%.

Question: How did the growth turn out when `O=C(/C(=N/O)S(=O)(=O)c1ccccc1)c1cccs1` was run?
Answer: The growth was 101%.

Question: Which growth does the source give for `COc1ccc(-n2c(=S)sc3c(Cl)nc(C)nc32)c(OC)c1` here?
Answer: Its growth is -19.6% (active).

Question: For `O=C(N/N=C/c1ccccc1O)Nc1nn[nH]n1`, which growth is on record?
Answer: Its growth is 97.6%.

Question: With `CCCCN1C(=O)/C(=c2\sc3n(c2=O)C2C(NN=3)N(CC)C(=O)N2CC)c2cc(Cl)ccc21` (stereo not drawn) as the compound, how does the growth read?
Answer: Its growth is 56.2%.

Question: How did the growth turn out when `O=C(Nc1nc(C(=O)N2CCN(C(c3ccccc3)c3ccccc3)CC2)cs1)c1ccc(NC2CCCCC2)c([N+](=O)[O-])c1` was run?
Answer: Its growth is 104%.

Question: How did the growth turn out when `O=C1NC(=O)/C(=C/c2ccc(Cl)cc2Cl)N1` was run?
Answer: Its growth is 130%.

Question: How did the growth turn out when `C=CN(C)S(C)(=O)=O` was run?
Answer: The growth was -3.6% (active).

Question: For `CC(C)(C)n1cc(-c2ccnc(NCCCNS(=O)(=O)c3ccc(Cl)cc3)c2)c(-c2cccc(O)c2)n1`, which growth is on record?
Answer: Its growth is -44.5% (active).

Question: How did the growth turn out when `CC(C)c1ccc(NC(=O)Nc2ccc(NC(=O)CCCC(=O)NOCc3ccccc3)cc2)cc1` was run?
Answer: The growth was 85%.

Question: How did the growth turn out when `C=CCS(C)(=O)=O` was run?
Answer: The growth was 95.9%.

Question: `Fc1ccc(N/N=C/c2ccc(-n3cccn3)cc2)cc1` was tested. Which growth did it give?
Answer: The growth was 121%.

Question: How did the growth turn out when `COc1ccc(-c2nc(C#N)c(N3CCC(S(=O)(=O)N4CCOCC4)CC3)o2)cc1` was run?
Answer: Its growth is 107%.

Question: For `O=C(O)CN1C(=O)CCC1=O`, which growth is on record?
Answer: Its growth is 108%.
